Measured values as given in the supplement of paper PMC11417369.
± gives the standard deviation of the averaged measurements. In all, about 25,000 sequences were measured (“ln(normalized median fluorescence intensity)”: median about 10, highest 2% from about 12 on). This excerpt belongs to a sample that is enriched for the highest values.

system: PfAP2-G AP2 domain (GST-tagged); assay: gcPBM binding intensity (ln(normalized median fluorescence intensity)); higher = stronger DNA binding
Summary of the method: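 Binding intensity is the highest Masliner-normalised natural-log median intensity over replicate spots in either probe orientation. To obtain it, GST-tagged P. falciparum DNA-binding domains made in E. coli were incubated for 1 h on an Agilent 4 × 180k array of primer-extended double-stranded 36-bp intergenic genomic probes plus negative controls. Detection used Alexa488 anti-GST antibody with scanning at 488 nm.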

Sequence | gcPBM binding intensity (ln)
TATATATACATATACACACACACACCGATATATATA [CACACA_site8706] | 10.1 ± 0.26
TTTTTATTTATATGATACTTATATATATATATATAT [CACACA_negctrl_site462] | 10.2 ± 0.35
AAAAAAAAAAAAAAAAGTACAGACGTCAAAAAAAAA [XGTACX_site4817] | 11.6 ± 0.76
AAAACATATTTTAAAAGTACTTGAAAAAAAATTTTC [XGTACX_site3940] | 11 ± 0.56
CCCCATTTATCTTAAGCATGCCATGGTTTTAGATAT [TGCATGCA_site24] | 10.6 ± 0.42
GCACTCGTAAAAAGCACACATATAAAAACATTTATA [CACACA_site322] | 10.2 ± 0.26
TTCTTTATTTTTTCTACACACATTATATATTCAAAG [CACACA_site5866] | 10.12 ± 0.099
ATAGTATTTTTTATTACACACAAATAAAAAGAAAAA [CACACA_site2087] | 10.2 ± 0.26
CAAAAATAATTTAGGTGTACAAATTTGACAAAAAAA [XGTACX_site188] | 11.7 ± 0.59
ATATGTATGAAGTGTACACATATATTGTATTTTCTT [CACACA_site5503] | 11.7 ± 0.91
ACAAGTTAAAATATTACACACATATAAATATATATA [CACACA_site3132] | 9.84 ± 0.099
TAAACATATAAAAAGGGTACACATTAAACATAGTAT [XGTACX_site7096] | 11.3 ± 0.79
TCATGTAGTAAAAACTGTACAAATTATTTATCATGT [XGTACX_site1727] | 11 ± 0.64
AAAAAAATTAAATGGGGTACAATAAGGGTCAAATAT [XGTACX_site8669] | 11.6 ± 0.93
GAGGTCTTTTTTAATGTGCACATATATATATATATA | 10.7 ± 0.51
TTTTTGTTTGAACACTGTACGTATAAATATAAAAGT [XGTACX_site6476] | 11.7 ± 0.84
TTGCATTAATTTATGTGTACATATAAATTTTTATTT [XGTACX_site3060] | 11.6 ± 0.88
ACATATTAATTATAAAGTACATATATATATATATAT [XGTACX_site4540] | 11.3 ± 0.79
ATACATATATACATACGTACTTATATACATATGTGC [XGTACX_site5268] | 10.9 ± 0.42
AAAAATATATAATAAAGTACACATAAATGAATAAAT [XGTACX_site329] | 11.5 ± 0.81
CAATAAAAATTAAAATGTACAAATAAATATAAATAT [XGTACX_site7265] | 10.8 ± 0.29
AATAGCCCATATGGAATACACACTGAAAATAAAAAA [CACACA_site3373] | 10.3 ± 0.26

Sequence | gcPBM binding intensity (ln)
ATATTTATATTTATGTGTACATATGAAATAATTATT [XGTACX_site7765] | 11.5 ± 0.72
TTTTTTATTTGACAAGCACACACTTAAATATATATA [CACACA_site3358] | 10.2 ± 0.33
TAATTATTTTTATATTGTACAATATGTAAATATATA [XGTACX_site592] | 10.8 ± 0.58
TGCACAAAATTATGCACACACCTAAAATTAATTTTT [CACACA_site5596] | 10.2 ± 0.21
ATTTTTGTAATTATTTGTACACATTTATTTATGTGT [XGTACX_site1864] | 11.5 ± 0.73
TATATATATATATATTGTACTTTATTTTATATATTC [XGTACX_site5697] | 11.2 ± 0.71
TTATATATATGACTTTGTACATATACATATTTTTTA [XGTACX_site4669] | 10.7 ± 0.54
AGTATGTAAATGTGCCATATATATATTAAATACATA [CACACA_negctrl_site14] | 10.1 ± 0.23
ATATGTATATTTTTGATGTGCTTTTATTTGGTTATT [CACACA_negctrl_site626] | 10.01 ± 0.035
AATATGACGTAGTGGTGTACACACATGGTACCTTTA [XGTACX_site3147] | 11.7 ± 0.83
AATAAATATATTAAAAGTACACAAATATTATTTAAT [XGTACX_site2482] | 11.4 ± 0.76
CGCATGCAATGTTAATGTACATATATATATATATGT [XGTACX_site3316] | 11.7 ± 0.64
CTTTAACCATATATGTGTACGTATTTTATTCATATT [XGTACX_site6212] | 11.8 ± 1.1
CGCATACACGGACACACACACACATATATATATATA [CACACA_site4520] | 11.3 ± 0.7
AAGGAGCCTATGAACACACACATGTACAGATATTAA [CACACA_site6107] | 11.1 ± 0.52
TCTTTTGAACAAATTTGTACGTATATAAAAATATTT [XGTACX_site6547] | 11.4 ± 0.71
CTTAAATTGAAATGTTGTACAAAGTAAAAACAATGA [XGTACX_site2123] | 11.2 ± 0.86
TAGGGTAGTTATAATTGTACTTTTCTCCAAAAAAAA [XGTACX_site7321] | 11.3 ± 0.81
TTGTATTATTAAATTATAAAACCTATAATTATGGAT [GTGCAC_negctrl_site340] | 9.68 ± 0.099
TAAATTATATTATGCACACTTAAAAATATATTTAAC [CACACA_site3512] | 10.07 ± 0.085
AATAATATATGGTGTACACAAAAGTATAAATAATTT [CACACA_site5338] | 11.9 ± 1
TTTTTTTTTTTTTAAACATGCATAATAAATATAATA [TGCATGCA_site265] | 9.81 ± 0.35
